# Compounds with a hit are over-represented: about 2.6% of the library has one in this group of screens.
# LT uptake inh – qHTS Assay for Anthrax Lethal Toxin Internalization; Cells, anthrax lethal toxin internalization, FRET ratio (460/530); 70,000 compounds, 0.67% hits; AID 912, 2007; Potency, µM (highest dose often 40 µM), for the others: top-dose activity change, negative = inhibition, most hits filed as inhibitors; note: % is set by controls: 0 for no effect and ±100 for the full control effect; nearly all actives have a fitted effect of over 50% in size
# AmpC nodet inh – Promiscuous and Specific Inhibitors of AmpC Beta-Lactamase (assay without detergent); Potency, µM (series often up to 28.7 µM), inactives show top-dose activity change, negative = inhibition; 71,000 compounds, 1.8% hits; P00811; AmpC nitrocefin hydrolysis, absorbance 480 nm, no detergent; note: % of control where 0% means no effect
# Target sequence (P00811 whole entry, looked up): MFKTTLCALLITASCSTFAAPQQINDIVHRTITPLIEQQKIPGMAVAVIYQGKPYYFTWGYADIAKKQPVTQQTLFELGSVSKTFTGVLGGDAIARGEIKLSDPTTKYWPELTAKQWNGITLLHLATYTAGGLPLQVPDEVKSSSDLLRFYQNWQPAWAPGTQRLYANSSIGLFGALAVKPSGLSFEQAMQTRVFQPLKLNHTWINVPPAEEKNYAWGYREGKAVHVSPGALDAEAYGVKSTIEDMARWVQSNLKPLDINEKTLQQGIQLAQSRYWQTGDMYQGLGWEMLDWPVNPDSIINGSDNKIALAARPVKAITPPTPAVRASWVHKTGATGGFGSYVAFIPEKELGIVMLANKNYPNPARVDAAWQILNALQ
#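 Enzyme, pH 7.0 phosphate. Compound titrations were pre-incubated with AmpC for 15 min at room temperature before nitrocefin (stock 800 uM) addition; product formation was recorded at 480 nm every 20 s for 4 min.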
# Prx2 Sm inh – Schistosoma Mansoni Peroxiredoxins (Prx2); S. mansoni Prx2 activity coupled to TGR/GSH (TGR is thioredoxin glutathione reductase), NADPH fluorescence loss, qHTS; Potency, µM; 65,000 compounds, 0.07% hits; AID 448, 2006
#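 Enzyme mix: 100 uM NADPH, 25 nM TGR, 700 uM GSH, 50 nM Prx2 in 100 mM phosphate pH 7.4, 10 mM EDTA, 0.01% Tween-20. 15 min RT with compound; NADPH/GSH added, H2O2 starts reaction; NADPH fluorescence read 8 min.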
# AmpC inh det – Promiscuous and Specific Inhibitors of AmpC Beta-Lactamase (assay with detergent); P00811; purified AmpC, nitrocefin hydrolysis with detergent; Potency, µM (highest dose often 28.7 µM), inactives show at the highest dose activity change, negative = inhibition; 71,000 compounds, 0.09% hits; active = well fitted curve in the direction sought with a large enough effect; inconclusive = small, poorly fitted or top-dose-only effect; note: % is set by controls: 0 for no effect and ±100 for the full control effect
#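 E. coli AmpC (5.3 nM) in 20 mM phosphate pH 7.0 with 0.01% Triton X-100, preincubated 15 min RT with compound; nitrocefin (2 uL of 800 uM stock) hydrolysis followed by 480 nm absorbance every 20 s over 4 min.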
# Numbers without * were called inactive; ? = inconclusive; . = no result shown; [ ] = another dose, or the depositor's remark. Unless noted, calls come from the whole dose curve. Potency is the fitted concentration of half-maximal effect.
SMILES,LT uptake inh,AmpC nodet inh,Prx2 Sm inh,AmpC inh det
N#CCSc1nc2ccccc2c(=O)n1CCC(=O)NCCc1ccccc1,1%,16µM*[single pt active],>57,-3%
COc1ccc(-c2cc(CCCC(=O)NCCc3ccc(OC)cc3OC)no2)cc1,.,40%,>57,15%
O=C(O)[C@H]1CCN1,-18%,1%,>57,-1%
Nc1nc(SCc2ccccc2)ns1,?,-17%,>57,-4%
CCOc1ccccc1CNC(=O)c1cc2occc2n1C,-28%,10µM*[single pt active],>57,?
CCOCC(=O)Nc1ccc2c(c1)OCCO2,-5%,10%,>57,-3%
COc1ccc(C[C@@H]2NC[C@H](O)[C@H]2OC(C)=O)cc1,?,9%,>11,4%
O=C(c1cccs1)N1CCN(CCc2ccccc2)CC1,8%,10%,>57,-3%
COc1ccccc1S(=O)Cc1ccc(C(=O)NCCc2ccc(Cl)cc2)o1 (configuration not stated),2.5µM*,73%,>57,11%
O=C(NCc1ccc2c(c1)OCO2)C1CCCN(S(=O)(=O)c2cccc3nonc23)C1 (configuration not stated),-6%,10µM*[single pt active],>57,19%
COc1nc(Nc2cccc(C(F)(F)F)c2)nc(OC)n1,-21%,-13%,>57,8%
O=C1OC2(c3cc(Br)c(O)c(Br)c3Oc3c2cc(Br)c(O)c3Br)c2c(Cl)c(Cl)c(Cl)c(Cl)c21,?,-21%,.,2%
COc1ccc(C2CC(c3cccc(C)c3)n3nc(N)nc3N2)cc1 (configuration not stated),-3%,4µM*[single pt active],>57,11%
CCC(C)NC(=O)CS(=O)Cc1nc(-c2cccc(OC)c2)oc1C (configuration not stated),-5%,4µM*[single pt active],>57,12%
Cc1noc(NS(=O)(=O)c2ccc(NC(=O)CCn3c(=O)oc4ccccc43)cc2)c1C,-9%,-2%,?,9%
CCOC(=O)Cn1c(=O)oc2cc(S(=O)(=O)NCCCc3ccccc3)ccc21,?,0.32µM*[single pt active],>57,13%
CC(C)(C)C(=O)[C@@H]1[C@@H]2C(=O)N(c3ccc4c(c3)OCCO4)C(=O)[C@@H]2C2c3ccccc3C=CN21 (some centres not stated),1.3µM*,19%,>57,-14%
CCCCC#CC1C=CC(OC(C)=O)C(COC(C)=O)O1 (configuration not stated),4%[8 µM],.,.,.
CNCCCC1c2ccccc2C=Cc2ccccc21,4%[3.58 µM],1%[12.8 µM],>57,-1%[12.8 µM]
N#Cc1cccc(NC(=O)NCCc2c[nH]c3ccccc23)c1,13µM*,4µM*[single pt active],>57,13%
O=C(O)C12CC3(C(=O)O)CC(C(=O)O)(CC(C(=O)O)(C1)C3=O)C2=O,-1%[8 µM],4%[5.75 µM],>57,-3%[5.75 µM]
N#Cc1nc(-c2ccccc2F)oc1NC1CCCCC1,?,4µM*[single pt active],>57,11%
COc1ccc(C(=O)Nc2cccc(C)c2)cc1S(=O)(=O)N1CCOCC1,15%,60%,>57,-2%
CC1=C2C(=O)[C@@H]3[C@@H](CC=C4C[C@@H](O)CC[C@@]43C)[C@H]2CC[C@@]12O[C@H]1C[C@H](C)CN[C@H]1[C@@H]2C,?,14%[5.75 µM],>57,-4%[5.75 µM]
Cc1cccc2sc(N)nc12,-11%,-7%,.,8%
SMILES,LT uptake inh,AmpC nodet inh,Prx2 Sm inh,AmpC inh det
COc1cccc2c1C(=O)c1c(O)c3c(c(O)c1C2=O)C[C@](O)(C(=O)CO)C[C@@H]3O[C@H]1C[C@H](N)[C@@H](O)[C@H](C)O1,0%[8 µM],2%[5.75 µM],>57,-2%[5.75 µM]
COc1ccc(S(=O)(=O)Cc2ccc(C(=O)N3CCC(C(N)=O)CC3)o2)cc1,9%,6%,>57,5%
O=C(Nc1ccccc1)Nc1ccc(S(=O)(=O)N2CCCCC2)cc1,?,-23%,>57,-2%
CN(C1CCCCC1)S(=O)(=O)c1ccc2c(c1)c(=O)c(C(=O)NCCN1CCCC1)cn2C,10µM*,91%,>57,10%
C[C@@H]1[C@H]2C=C[C@@H]1[C@@H](c1c3ccc(=O)c(O)c-3oc3c(O)c(O)ccc13)[C@@H]2C(=O)O,?,2.5µM*,>57,2µM*
Cc1cnc(NC(=O)CCCSc2nc3ccccc3s2)s1,18%,13µM*,>57,-4%
COc1ccc(CCNc2oc(-c3ccc(C)cc3)nc2C#N)cc1OC,9%,4µM*[single pt active],>57,12%
COC(=O)c1ccc2c(=O)n(Cc3ccco3)c(SCC(=O)Nc3ccc(C)c(Cl)c3)nc2c1,-4%,13µM*,>57,-2%
COc1ccc(NC(=O)CC2Oc3ccc(C)cc3NC2=O)cc1 (configuration not stated),0%,4µM*[single pt active],>57,11%

# Bioassay records deposited in PubChem BioAssay by National Center for Advancing Translational Sciences (NCATS).
